Screening data from PubChem.
Only some compounds are listed: those with a hit (about 3.8% of all), similar ones and a draw of the others.
Ecoli rRNA inh: selective bacterial rRNA inhibition in E. coli; E. coli WT GFP vs humanized-ribosome RFP mutants, fluorescence, 24 h; active compounds read low; DMSO median 0, no signal -100; AID 720706; GFP signal change (wild-type ribosome), % (no concentration beside the values); 350,000 compounds, 1.6% hits;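 active means significant combined selectivity score with lowered wild-type GFP, culture density cut under 30%, mutant RFP and density less affected; inactive means any of these conditions unmet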
ADAM10 inh: inhibits human ADAM10; AID 720582; recombinant ADAM10, EDANS/DABCYL FRET peptide cleavage, 3 h; 370,000 compounds, 0.62% hits; inhibition, % at 7 µM;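 active means inhibition above a per-campaign cutoff equal to the mean of compounds falling between control-based bounds plus 3 SD, cut at about 20% in these data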;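 further: 0% = DMSO wells while the 100% control is not disclosed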
ADAM17 inh: ADAM17 inhibition, QFRET primary screen. 370,000 compounds, 0.83% hits. inhibition, % at 6.95 µM. AID 720648. recombinant ADAM17, EDANS/DABCYL FRET peptide cleavage;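 active means inhibition above the mean of compounds lying between control limits plus 3 SD, set per campaign, cut at about 8.5% in these data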;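 further: 0% = DMSO-only wells as the low control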
proKLK7 act: proKLK7 (human) activation, primary screen; P49862; purified proKLK7, EDANS-DABCYL substrate fluorescence; 100% is mature enzyme control, 0% vehicle; activation, % at 7 µM; 370,000 compounds, 0.9% hits; AID 652039;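 active means activation above the mean of all tested compounds plus 3 SD, computed per campaign excluding outliers beyond control limits, cut at about 13% in these data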
Target sequence (P49862 whole entry, looked up): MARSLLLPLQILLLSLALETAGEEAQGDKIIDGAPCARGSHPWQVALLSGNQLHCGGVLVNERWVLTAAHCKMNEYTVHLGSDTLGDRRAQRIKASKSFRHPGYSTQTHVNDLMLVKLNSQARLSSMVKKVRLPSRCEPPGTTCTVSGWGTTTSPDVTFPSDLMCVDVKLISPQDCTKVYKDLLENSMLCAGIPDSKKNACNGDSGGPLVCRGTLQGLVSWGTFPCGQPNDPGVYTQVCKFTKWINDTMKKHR
FGF22 binding: FGF22 (human) thermal shift binding. Q9HCT0. recombinant FGF22 thermal shift, SYPRO orange fluorescence; percent of sucrose octasulfate shift, DMSO zero. activity (Tm shift, normalised), % at 9.99 µM. 340,000 compounds, 1.5% hits;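 active means mean Tm shift, scaled 0 neutral to 100 positive control, at about 1.3% or above, every replicate too, limit read from the data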
Target sequence (Q9HCT0 whole entry, looked up): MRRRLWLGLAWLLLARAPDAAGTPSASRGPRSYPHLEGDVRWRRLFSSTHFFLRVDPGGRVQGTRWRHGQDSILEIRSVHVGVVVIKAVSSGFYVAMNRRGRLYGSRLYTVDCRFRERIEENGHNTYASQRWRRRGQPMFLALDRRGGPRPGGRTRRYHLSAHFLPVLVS
Active calls of the source: *; . = not tested or not shown.

SMILES	Ecoli rRNA inh	ADAM10 inh	ADAM17 inh	proKLK7 act	FGF22 binding
Cc1nn(-c2ccc(F)cc2)c2nc(N)c(C#N)c(-c3ccc(O)c(O)c3)c12	-18.1*	4.3	-0.2	-0.7	0.2
COc1ccc(NC(=O)Nc2cccc3c2O[C@H](CN(C)S(=O)(=O)c2ccc(Cl)cc2)[C@H](C)CN([C@@H](C)CO)C3=O)cc1	-23.0*	.	.	.	0.1
C[C@@H]1CN([C@@H](C)CO)C(=O)c2cc(NS(C)(=O)=O)ccc2O[C@H]1CN(C)S(=O)(=O)c1cn(C)cn1	2.5	.	.	.	-0.2
CCCOc1ccccc1/C=C(\C#N)C(=O)Nc1cccc(C)n1	-23.5*	-28.8	-15.0	0.7	0.0
CCCNC(=O)C[C@H]1CC[C@@H]2[C@H](COC[C@@H](O)CN2C(=O)Nc2ccc3c(c2)OCO3)O1	4.9	.	.	.	0.1
CO[C@H]1CN(C)C(=O)c2cc(NC(=O)C3CC3)ccc2OC[C@H](C)N(Cc2ccccc2)C[C@@H]1C	-4.5	.	.	.	-0.1
N#Cc1cccc(-c2ccc(C3[C@H]4CNC[C@@H]3N4S(=O)(=O)c3ccccc3)cc2)c1 (stereo partly specified)	-3.0	.	.	.	.
COc1ccccc1NC(=O)c1c(C)nn(-c2ccccc2)c1Cl	-35.6*	6.5	0.4	-0.4	-0.1
COc1ccc(C)cc1N(C(=O)c1cccc(F)c1)c1nc2ccccc2s1	.	5.3	3.1	10.3	.
O=C(COC(=O)c1cccc(S(=O)(=O)N2CCc3ccccc32)c1)NCc1ccco1	-10.3	0.8	1.6	0.0	43.9*
O=C(CCc1ccc(S(=O)(=O)NC2CCCCC2)cc1)Nc1ccccc1	.	2.0	-4.2	-0.1	.
CCOC(=O)c1ccc(CC(=O)c2oc3cc(O)ccc3c2C)o1	-21.6*	-67.7	-19.4	-40.6	0.0
O=C(CNC(=O)c1cccs1)OCc1ccc(Br)cc1	-25.8*	-8.6	1.3	-0.5	0.1
CCCCn1nc2cc(C(=O)NCCc3ccc(C)cc3)ccc2c1OCC	-38.4*	-463.4	-132.6	-21.2	-0.3
CN(CC(=O)Nc1cccc(F)c1)C(=O)/C=C/c1ccc(Br)s1	4.3	-39.9	-12.8	-0.2	0.0
CC(=O)c1ccc(-n2nnnc2SCC(=O)Nc2sc(C)c(C)c2C#N)cc1	0.4	-1.1	-3.0	0.3	43.9*
COc1ccc(NC(=O)CN2C(=O)NC(c3ccccc3)(c3ccccc3)C2=O)cc1	-8.8	10.2	4.0	0.9	-0.1
C[C@@H]1CN([C@@H](C)CO)C(=O)c2cc(C#Cc3ccccn3)cnc2O[C@@H]1CN(C)CC1CCCC1	4.8	.	.	.	.
CC(=O)Nc1cccc(/C(C)=N/Nc2nc3ccccc3s2)c1	-20.6	2.5	4.3	1.6	43.1*
CCOc1cc(/C=N/Nc2nc(N3CCCCC3)nc(N3CCCCC3)n2)ccc1OC(=O)c1ccco1	8.6	-8.0	-1.1	-0.3	43.0*
Cc1cc(Oc2ccc(=O)n(C)n2)nc(SCc2ccccc2)n1	6.2	-3.3	-2.3	-0.2	43.3*
CO[C@@H]1CN(C)C(=O)c2cc(NC(=O)Nc3ccc(C(F)(F)F)cc3)ccc2OC[C@@H](C)NC[C@@H]1C	-19.8	.	.	.	-0.5
CC[C@@H](NC(=O)[C@@H](Cc1ccccc1)NC(=O)CC[C@H]1O[C@@H](n2ccc(=O)[nH]c2=O)[C@H](O)[C@@H]1O)c1ccccc1	-8.9*	0.1	-4.6	-1.0	0.3
O=C(C[C@H]1C[C@@H]2c3cc(NC(=O)Nc4ccc(F)cc4)ccc3O[C@@H]2[C@@H](CO)O1)NCC(F)(F)F	3.4	.	.	.	-0.1
C=CCNC(=S)Nc1ccc(N2CCOCC2)c(S(=O)(=O)Nc2ccccc2Cl)c1	-33.8*	9.9	0.5	0.0	0.1
SMILES	Ecoli rRNA inh	ADAM10 inh	ADAM17 inh	proKLK7 act	FGF22 binding
O=C(CSCc1nc2c(nnn2Cc2ccc(F)cc2)c(=O)[nH]1)Nc1c(Cl)cc(Cl)cc1Cl	.	9.2	-1.6	0.2	43.3*
Cc1noc(C)c1NC(=O)Nc1ccc2c(c1)CC(=O)N([C@@H](C)CO)C[C@H](C)[C@@H](CN(C)Cc1ccccc1)O2	3.3	.	.	.	0.2
CO[C@H]1CN(C)C(=O)c2ccc(NC(=O)c3ccc4c(c3)OCO4)cc2OC[C@H](C)N(CC2CC2)C[C@H]1C	4.2	.	.	.	-0.2
Cc1ccc(C(NC(=O)N2CCN(C)CC2)C(Cl)Cl)cc1F (stereo unspecified)	9.8	0.6	-1.1	-0.5	44.5*
Cc1ccc(S(=O)(=O)N(C)C[C@@H]2Oc3ccc(NC(=O)Cc4ccccc4)cc3CC(=O)N([C@@H](C)CO)C[C@H]2C)cc1	-6.1	.	.	.	-0.2
CN(C)S(=O)(=O)c1cccc(NC(=O)COC(=O)/C=C/c2ccc3c(c2)OCO3)c1	-26.9*	-140.2	-50.2	-2.7	-0.2
CO[C@@H]1CN(C)C(=O)c2cc(NC(=O)c3cc(C)on3)ccc2OC[C@H](C)NC[C@@H]1C	1.3	.	.	.	-0.1
